From paper PMC5540273 (PLoS ONE, 2017)

Columns and labels:
Conditions in all cases: concentration: 1 μM, replicates: in singlicate; n = 1
ERK8 = test system: T1, ERK8
T1 construct: gene MAPK15

ERN1 = test system: ERN1
FAK = test system: T2, FAK
T2 construct: gene PTK2

FER = test system: FER
FES = test system: FES
FGFR1 = test system: FGFR1
FGFR2 = test system: FGFR2
FGFR3 = test system: FGFR3
FGFR4 = test system: FGFR4
FGR = test system: FGR
FLT1 = test system: FLT1
FLT3-autoinhibited = test system: FLT3-autoinhibited
FLT3 = test system: FLT3
FLT4 = test system: FLT4
FRK = test system: FRK
FYN = test system: FYN
GAK = test system: GAK
GCN2(Kin.Dom.2,S808G) = test system: T3, GCN2(Kin.Dom.2,S808G)
T3 construct: gene EIF2AK4

GRK1 = test system: GRK1
GRK2 = test system: T4, GRK2
T4 construct: gene ADRBK1
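Further: KINOMEscan kinase panel screen.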

Cc1ccc(NC(=O)Nc2ccccc2F)cc1-c1ccc(C(=O)Nc2ccncc2)cc1 [GSK1398477]
%Inh (ERK8): 0%
%Inh (ERN1): 13%
%Inh (FAK): 0%
%Inh (FER): 16%
%Inh (FES): 11%
%Inh (FGFR1): 19%
%Inh (FGFR2): 14%
%Inh (FGFR3): 23%
%Inh (FGFR4): 21%
%Inh (FGR): 26%
%Inh (FLT1): 45%
%Inh (FLT3-autoinhibited): 0%
%Inh (FLT3): 13%
%Inh (FLT4): 34%
%Inh (FRK): 72%
%Inh (FYN): 40%
%Inh (GAK): 24%
%Inh (GCN2(Kin.Dom.2,S808G)): 28%
%Inh (GRK1): 0%
%Inh (GRK2): 0%

Fc1ccc(-c2nc[nH]c2-c2ccncc2)cc1 [SB-217360]
%Inh (ERK8): 4%
%Inh (ERN1): 43%
%Inh (FAK): 0%
%Inh (FER): 23%
%Inh (FES): 0%
%Inh (FGFR1): 0%
%Inh (FGFR2): 0%
%Inh (FGFR3): 0%
%Inh (FGFR4): 0%
%Inh (FGR): 0%
%Inh (FLT1): 0%
%Inh (FLT3-autoinhibited): 0%
%Inh (FLT3): 5%
%Inh (FLT4): 9%
%Inh (FRK): 0%
%Inh (FYN): 0%
%Inh (GAK): 57%
%Inh (GCN2(Kin.Dom.2,S808G)): 0%
%Inh (GRK1): 25%
%Inh (GRK2): 0%

COc1nccc(-c2c(-c3ccc(F)cc3)ncn2CCCN2CCOCC2)n1 [SB-282852]
%Inh (ERK8): 4%
%Inh (ERN1): 16%
%Inh (FAK): 0%
%Inh (FER): 0%
%Inh (FES): 0%
%Inh (FGFR1): 46%
%Inh (FGFR2): 0%
%Inh (FGFR3): 0%
%Inh (FGFR4): 0%
%Inh (FGR): 1%
%Inh (FLT1): 10%
%Inh (FLT3-autoinhibited): 4%
%Inh (FLT3): 0%
%Inh (FLT4): 0%
%Inh (FRK): 0%
%Inh (FYN): 0%
%Inh (GAK): 0%
%Inh (GCN2(Kin.Dom.2,S808G)): 1%
%Inh (GRK1): 29%
%Inh (GRK2): 2%

Cc1cnc(N)c(/C=C/c2cncc(C(=O)NCCc3ccc(Cl)cc3Cl)c2)c1.Cl [GSK190937]
%Inh (ERK8): 0%
%Inh (ERN1): 0%
%Inh (FAK): 0%
%Inh (FER): 4%
%Inh (FES): 0%
%Inh (FGFR1): 0%
%Inh (FGFR2): 9%
%Inh (FGFR3): 13%
%Inh (FGFR4): 6%
%Inh (FGR): 17%
%Inh (FLT1): 0%
%Inh (FLT3-autoinhibited): 0%
%Inh (FLT3): 2%
%Inh (FLT4): 7%
%Inh (FRK): 6%
%Inh (FYN): 20%
%Inh (GAK): 29%
%Inh (GCN2(Kin.Dom.2,S808G)): 3%
%Inh (GRK1): 0%
%Inh (GRK2): 0%

O=C1NC(=O)C(c2ccc(Cl)cc2)=C1Nc1ccc(O)cc1 [SB-340867]
%Inh (ERK8): 29%
%Inh (ERN1): 0%
%Inh (FAK): 0%
%Inh (FER): 4%
%Inh (FES): 0%
%Inh (FGFR1): 0%
%Inh (FGFR2): 0%
%Inh (FGFR3): 0%
%Inh (FGFR4): 0%
%Inh (FGR): 12%
%Inh (FLT1): 0%
%Inh (FLT3-autoinhibited): 0%
%Inh (FLT3): 6%
%Inh (FLT4): 0%
%Inh (FRK): 0%
%Inh (FYN): 0%
%Inh (GAK): 0%
%Inh (GCN2(Kin.Dom.2,S808G)): 0%
%Inh (GRK1): 0%
%Inh (GRK2): 0%

CS(=O)(=O)CCNCc1nc(-c2ccc3ncnc(Nc4ccc5c(cnn5Cc5ccccc5)c4)c3c2)cs1.Cl.Cl [GW569716]
%Inh (ERK8): 0%
%Inh (ERN1): 0%
%Inh (FAK): 0%
%Inh (FER): 0%
%Inh (FES): 0%
%Inh (FGFR1): 0%
%Inh (FGFR2): 0%
%Inh (FGFR3): 0%
%Inh (FGFR4): 8%
%Inh (FGR): 24%
%Inh (FLT1): 20%
%Inh (FLT3-autoinhibited): 0%
%Inh (FLT3): 0%
%Inh (FLT4): 0%
%Inh (FRK): 9%
%Inh (FYN): 0%
%Inh (GAK): 0%
%Inh (GCN2(Kin.Dom.2,S808G)): 1%
%Inh (GRK1): 0%
%Inh (GRK2): 0%

O=C(Nc1n[nH]c2nc(-c3cccs3)c(Br)cc12)C1CC1 [SB-735297]
%Inh (ERK8): 87%
%Inh (ERN1): 0%
%Inh (FAK): 0%
%Inh (FER): 0%
%Inh (FES): 10%
%Inh (FGFR1): 0%
%Inh (FGFR2): 0%
%Inh (FGFR3): 0%
%Inh (FGFR4): 0%
%Inh (FGR): 13%
%Inh (FLT1): 8%
%Inh (FLT3-autoinhibited): 19%
%Inh (FLT3): 81%
%Inh (FLT4): 0%
%Inh (FRK): 0%
%Inh (FYN): 0%
%Inh (GAK): 0%
%Inh (GCN2(Kin.Dom.2,S808G)): 0%
%Inh (GRK1): 10%
%Inh (GRK2): 0%

COc1ccc(-c2coc3ccc(-c4nnc(C)o4)cc23)cc1
%Inh (ERK8): 0%
%Inh (ERN1): 0%
%Inh (FAK): 0%
%Inh (FER): 0%
%Inh (FES): 22%
%Inh (FGFR1): 0%
%Inh (FGFR2): 4%
%Inh (FGFR3): 4%
%Inh (FGFR4): 0%
%Inh (FGR): 36%
%Inh (FLT1): 0%
%Inh (FLT3-autoinhibited): 0%
%Inh (FLT3): 0%
%Inh (FLT4): 0%
%Inh (FRK): 0%
%Inh (FYN): 2%
%Inh (GAK): 0%
%Inh (GCN2(Kin.Dom.2,S808G)): 0%
%Inh (GRK1): 12%
%Inh (GRK2): 0%

COc1ccc(Nc2nccc(-c3ccc(NC(=O)c4cc5cc(F)ccc5[nH]4)cc3)n2)cc1 [GSK1229496]
%Inh (ERK8): 0%
%Inh (ERN1): 0%
%Inh (FAK): 0%
%Inh (FER): 16%
%Inh (FES): 15%
%Inh (FGFR1): 0%
%Inh (FGFR2): 19%
%Inh (FGFR3): 9%
%Inh (FGFR4): 0%
%Inh (FGR): 10%
%Inh (FLT1): 4%
%Inh (FLT3-autoinhibited): 0%
%Inh (FLT3): 0%
%Inh (FLT4): 9%
%Inh (FRK): 0%
%Inh (FYN): 0%
%Inh (GAK): 0%
%Inh (GCN2(Kin.Dom.2,S808G)): 0%
%Inh (GRK1): 3%
%Inh (GRK2): 9%

CCc1ccc(-c2ccc3c(c2)-c2n[nH]cc2S(=O)(=O)N3C)cc1
%Inh (ERK8): 0%
%Inh (ERN1): 0%
%Inh (FER): 6%
%Inh (FES): 2%
%Inh (FGFR1): 6%
%Inh (FGFR2): 0%
%Inh (FGFR3): 0%
%Inh (FGFR4): 0%
%Inh (FGR): 9%
%Inh (FLT1): 14%
%Inh (FLT3-autoinhibited): 4%
%Inh (FLT3): 56%
%Inh (FLT4): 0%
%Inh (FRK): 2%
%Inh (FYN): 14%
%Inh (GAK): 0%
%Inh (GCN2(Kin.Dom.2,S808G)): 24%
%Inh (GRK1): 6%
%Inh (GRK2): 0%

CCn1c(-c2c(N)noc2C)nc2cnccc21 [SB-737856]
%Inh (ERK8): 41%
%Inh (ERN1): 15%
%Inh (FAK): 0%
%Inh (FER): 3%
%Inh (FES): 42%
%Inh (FGFR1): 0%
%Inh (FGFR2): 28%
%Inh (FGFR3): 37%
%Inh (FGFR4): 11%
%Inh (FGR): 61%
%Inh (FLT1): 20%
%Inh (FLT3-autoinhibited): 0%
%Inh (FLT3): 0%
%Inh (FLT4): 0%
%Inh (FRK): 11%
%Inh (FYN): 3%
%Inh (GAK): 21%
%Inh (GCN2(Kin.Dom.2,S808G)): 7%
%Inh (GRK1): 0%
%Inh (GRK2): 0%
